# aSyn UTR act – Activators via SNCA 5'UTR binding, MLPCN. alpha-synuclein 5'UTR reporter, activators screen. activity score, % (tested at 7.5 µM), hits read low. hit rate 7.1% among 300,000. AID 1814, 2009; in the data active = activity score below about -60%
# Hits are given with their value; 0 = inactive. The list is a sample of the results.
SMILES,aSyn UTR act
COc1ccc(OCc2cc(C(=O)N3CCC(OC)CC3)no2)c2ccccc12,-69.5
COC(=O)C(Cc1ccc(OC(=O)c2ccc(Cl)cc2)cc1)N1Cc2ccccc2C1=O (stereo not drawn),-124
COc1ccc(OCc2cc(C(=O)NCc3cccc(C)n3)no2)c(Cl)c1,-65
c1ccc(OCCSc2nc3ccccc3[nH]2)cc1,-127.6
Cc1nc2cc(NC(=O)c3ccc([N+](=O)[O-])s3)ccc2s1,0
O=C(c1cnn(-c2ccccc2)c1)c1ccccc1O,-106
Cc1ccc(C(=O)N2c3ccccc3CC2C)o1 (stereo not drawn),-92.3
Cc1ccc(/C=C2\SC(=S)N(CCCC(=O)NNC(=O)c3ccccc3O)C2=O)cc1,0
CCOc1ccc(-c2cnc3ccccc3n2)cc1,0
Oc1ccc(N=Nc2ccc3ccccc3c2)cc1,-73
Cc1cccc(OCC(=O)NC(C)C(=O)N/N=C/c2c(OCc3ccccc3)ccc3ccccc23)c1 (stereo not drawn),-138
N=c1oc2ccccc2cc1-c1nc2ccccc2c(=O)[nH]1,-165
O=c1oc2ccccc2cc1NCc1ccccc1O,-176.1
O=C1CNC(=S)N1c1nc2ccccc2s1,0
c1ccc2c(c1)Cn1nc(Cc3nc4c(s3)CCCC4)nc1-2,-79
FCCCOc1ccc(/C=N/OCc2ccc(Cl)cc2)cc1,-70
CCOCCn1c(COc2ccc(C)cc2)nc2ccccc21,-118
COc1cccc(Oc2nnnn2-c2ccccc2)c1,-179.7
COC(=O)Nc1ccc(S(=O)(=O)N2CCCc3ccccc32)cc1,0
O=C(Nc1cccc(-c2csc(Nc3ccc(Cl)cc3)n2)c1)c1cc([N+](=O)[O-])cc(C(F)(F)F)c1,-72
CC(=O)N(/N=C1/C(=O)Nc2ccccc21)c1ccccc1,-114.2
Oc1ccc2ccccc2c1C=Nc1ccccc1-c1nc2ccccc2[nH]1,-79
O=C(Nc1ccccn1)c1ccc(Br)s1,-191
C/C(CC(=O)Nc1ccc(F)cc1)=N\NC(=O)c1ccccn1,-64
COCC(=O)Nc1ccc(OCc2ccccc2)cc1,-79
SMILES,aSyn UTR act
C/C(=N\Nc1ccc(C(=O)O)cc1)c1ccc2c(c1)Nc1ccccc1S2,-110
Oc1c(N=Nc2ccccn2)ccc2ccccc12,0
CC(=O)Nc1ccc(-c2nc3cc(Cl)ccc3o2)cc1,-73.3
Cc1ccc(NC(=O)NCc2ccc3c(c2)OCO3)cc1C,-79
COc1ccc(NC(=O)N2CCn3c2nc2ccccc23)cc1,-64
CSc1nsc(SCC(=O)Nc2ccc3c(c2)OCCO3)n1,-135.8
O=C1C=C(NCCN2CCOCC2)C(=O)c2cnccc21,0
CCNC(=O)COc1ccc(-c2ccccc2)cc1,-116
COc1ccccc1C(=O)/C=C/c1ccc(N2CCCCC2)c([N+](=O)[O-])c1,-215.9
O=C(Nc1ccccc1)Nc1nnc(-c2ccccc2)o1,-63
CCOc1ccc2oc(C(=O)Nc3ccc(N4CCOCC4)cc3)c(C)c2c1,-68.5
CC1Oc2ccccc2C=C1/C=N/NC(=O)c1ccccc1 (stereo not drawn),-159
CCOC(=O)Nc1ccc2nc(N3CCCCCC3)sc2c1,-313.0
Cc1cccc(NC(=O)c2ccc(N3CCOCC3)c([N+](=O)[O-])c2)n1,-115
O=C(Nc1ccc(Cl)cc1)Nc1ccccc1Sc1ncc([N+](=O)[O-])s1,-90
CCC1(c2ccc(Cl)cc2)NC(=S)N(c2ccc(C)c(C)c2)N1 (stereo not drawn),-67
COc1ccc(N2C(=O)c3ccccc3NC23CCC(C)CC3)cc1 (stereo not drawn),-106
CN(C1=C(N2CCOCC2)C(=O)c2ccccc2C1=O)c1ccccc1,0
CCN1C(=O)/C(=C2/C=Cc3ccccc3N2C)OC1=S,-200.4
O=c1[nH]cnc2scc(-c3ccc(-c4ccccc4)cc3)c12,-87.5
CC(=O)Oc1ccc(C(=O)[C@H]2[C@H]3C(=O)N(c4ccc(C)cc4)C(=O)[C@H]3[C@@H]3C=CC=NN32)cc1,-62.4
CN(CC(=O)N1CCCCCC1)S(=O)(=O)c1ccccc1,-68
Oc1[nH]c2ccccc2c1N=Nc1ccc(F)cc1,-171.3
O=C(CN1C(=O)CCC1=O)Nc1nc(-c2nc3ccccc3s2)cs1,-114
O=C(Nc1ccccc1)Nc1ccc(-n2ccc(C(F)(F)F)n2)cc1,-277
SMILES,aSyn UTR act
c1ccc2c(-c3cn4ccccc4n3)c[nH]c2c1,-281
COc1ccc(/C=C/C(=O)Nc2cc(=O)n(C)c(=O)n2C)cc1,-104
C/C(CC(C)C)=N\NS(=O)(=O)c1ccc(C)c([N+](=O)[O-])c1,0
COc1ccc(-c2noc(N(C)CC(=O)Nc3cccc(C(F)(F)F)c3)n2)cc1,-76
CCOC(=O)C1CCCN(C(=O)CCc2nnc(-c3ccc(C(C)=O)s3)o2)C1 (stereo not drawn),-134.4
O=C(Nc1ccc(Cl)cc1)N1CCC(c2ccccc2)C1 (stereo not drawn),-82
C=CCSC1=NNC(c2ccc(C(C)(C)C)cc2)=NN1,-89
COc1ccc(C(=O)NCCC2=CCCCC2)cc1,0
CCc1ccc(OCc2ccc(C(=O)OC)o2)cc1,-220
Cc1sc2ncnc(N/N=C/c3ccccc3O)c2c1C,0
CN(C)c1cccc(C(=O)N/N=C/c2ccsc2)c1,-157.2
Fc1cccc(Nc2ncnc3c2cnn3-c2ccccc2)c1,-172.8
CC1=C/C(=N\NC(=S)NCCc2ccccc2)CC(C)(C)C1,-80
CC(=O)/C=C(\C)Nc1c(C)n(C)n(-c2ccccc2)c1=O,-82
Cc1ccc(-c2cc(C(=O)N3CCN(c4ccccc4O)CC3)c3ccccc3n2)o1,-81
O=C(Nc1ccc(-n2cc(Cl)cn2)cc1)c1ccncc1,-92
Cc1c(C(=O)Nc2ccccc2F)cnn1-c1ccccc1,-162.7
Cn1c(-c2ccc3c(c2)OCO3)cnc1NCc1ccccc1Cl,-94.5
Cc1ccc(OCc2ccc(C(=O)N3CCOCC3)cc2)cc1C,-65.5
CCC(=O)Nc1ccc(-c2ccc(N3CCC(C)CC3)nn2)cc1,-96
Cc1cc(NC(=O)Nc2ccc(Cl)cc2)no1,-110
CCN(CC(=O)Nc1ccc2c(c1)OCCO2)C(=O)/C=C/c1cccc(OC)c1OC,-93
Cc1ccc(OCC(=O)N/N=C\c2cn(Cc3ccccc3)c3ccccc23)cc1C,0
Cc1nc(-c2ccccc2)nc2[nH]c(=O)n(-c3ccccc3)c(=O)c12,-92.8
COc1ccc(NC(=O)c2cc3ccccc3oc2=O)c(OC)c1,-112.7
SMILES,aSyn UTR act
CC(=O)Oc1ccc(C)cc1-n1nc2ccccc2n1,-212
CS(=O)(=O)Nc1ccc(OCc2ccccc2)cc1,-168
COC(=O)c1ccc(NC(=O)C2CC3CCC2C3)cc1 (stereo not drawn),-194
Cc1ccc(NC(=O)c2ccc(S(=O)(=O)NCc3ccco3)cc2)nc1,-131
COc1ccccc1C(=O)NNC(=O)c1cccc(C)c1,-139
COc1ccccc1-c1noc(-c2ccncc2)n1,-73.9
Cc1ccc(N/C=C(/C#N)c2ccsc2)cc1,-175
COc1cc(/C=N/OCC(=O)NC2CCCCC2C)ccc1OCc1ccc(Cl)cc1 (stereo not drawn),-98
